From PubChem
Htt clearance: clearance of mutant huntingtin inclusions, primary screen, imaging, HeLa Exon1htt(103Q)mCFP, confocal imaging; aggregate imaging; zero = plate's median compound well; inhibition, % at 1.5 µM; actives 0.42% (n = 47,000); AID 853, 2007;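 active = inhibition of aggregate fluorescence above about 70%, also judged a hit by eye on the cell image, limit read from the data, passing the limit was not always enough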;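 also: cells exposed to compound for three days before fixation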
D1 allo mod: D1 CRE-luciferase signal change, two-sided – cell-based, HEK293 D1, dopamine EC30, D1 allosteric modulator project, primary screen; B-score at 10 µM; dopamine EC30 potentiation; actives deviate in either direction; D(1A) dopamine receptor (Homo sapiens), P21728; actives 5.9% (n = 58,000); AID 641, 2007;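 active = luminescence count or its row- and column-corrected plate score outside the 99.7% band of the plate's sample wells, on either side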
M1 antagonist: antagonists of rat M1 muscarinic receptor; Muscarinic acetylcholine receptor M1 (Rattus norvegicus), P08482; CHO-M1 cells, Fluo-4 calcium, ACh EC80 antagonist mode; hits give low values; B-score at 10 µM; actives 3.4% (n = 64,000); AID 628, 2007;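 active = calcium fluorescence response, raw or row-and-column corrected B-score, differing from the plate sample mean either way at a set confidence level, mostly lower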
Target sequence (P08482 whole entry, looked up): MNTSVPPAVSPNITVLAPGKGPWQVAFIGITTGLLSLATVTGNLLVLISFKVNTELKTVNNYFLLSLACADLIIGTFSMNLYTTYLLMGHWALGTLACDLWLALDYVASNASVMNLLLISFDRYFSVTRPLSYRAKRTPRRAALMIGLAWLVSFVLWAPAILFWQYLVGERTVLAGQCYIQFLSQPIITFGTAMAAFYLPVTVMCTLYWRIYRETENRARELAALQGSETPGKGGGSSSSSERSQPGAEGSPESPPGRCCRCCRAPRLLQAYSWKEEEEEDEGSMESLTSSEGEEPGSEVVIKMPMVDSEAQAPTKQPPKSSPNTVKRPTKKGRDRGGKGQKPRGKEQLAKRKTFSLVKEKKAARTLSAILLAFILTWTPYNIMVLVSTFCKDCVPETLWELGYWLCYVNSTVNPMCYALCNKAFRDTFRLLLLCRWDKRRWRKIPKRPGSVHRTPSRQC
M1 agonist: M1 muscarinic receptor agonists, primary screen, CHO-M1 cells, Fluo-4 calcium, agonist mode. B-score at 10 µM. AID 626, 2007. Muscarinic acetylcholine receptor M1. Fluo-4 calcium fluorescence; hits give high values. actives 3% (n = 64,000);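 active = fluorescence rise, raw or as B-score row- and column-corrected plate score, outside the 99.7% band of its plate's samples, either direction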
D1 mod confirm: D1 receptor positive allosteric modulators, retest, confirmation, cell-based, HEK293 D1, CRE-luciferase, duplicate | shares compounds with D1 allo mod | dopamine EC30 potentiation; hits give high values | luminescence at 10 µM | actives 88% (n = 2,200) | AID 642, 2007;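 active = luminescence in either of two replicates above the same-plate mean plus 3 SD of the low-dose dopamine control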
D1 no dopamine: D1 receptor agonism without dopamine, confirmation, mechanism study for D1 allosteric modulator project, cell-based, HEK293 D1, CRE-luciferase, secondary assay 1. shares compounds with D1 allo mod. luminescence, no dopamine; hits give high values. luminescence at 10 µM. actives 0.8% (n = 1,900). AID 646, 2007; in the data active = luminescence above about 3900
Isoprot counter: counter-screen for D1 modulators: isoproterenol response in HEK293 cells; shares compounds with D1 allo mod; actives 63% (n = 2,200); AID 647; luminescence at 10 µM; HEK293 D1 CRE-luciferase, isoproterenol EC30 counter-screen; hits give high values;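 active = luminescence in either replicate above plate mean of wells with a partly effective reference agonist dose plus 3 SD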;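 also: isoproterenol raises cAMP through native beta-adrenoceptor Gs so signal bypasses D1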
Large screens that a line does not name were inactive (follow-up assays come after a bar, where shown). A selection: hits, their analogues and other compounds. The true share with any hit is near 9.1%.

CCOCC(=O)Nc1nnc(Cc2ccc(OC)c(OC)c2)s1	D1 allo mod 7.8 | D1 mod confirm 12160 | Isoprot counter 2996
CCOC(=O)C(C(=O)OCC)C(Nc1ccc(Br)cc1)c1ccccc1 (configuration not stated)	none (no result: D1 allo mod, M1 antagonist, M1 agonist)
Cc1ccc(C(=O)CSc2nnc(-c3ccco3)n2Cc2ccccc2)cc1	none
CCOc1cc(C2CC(=O)Nc3cc(C)c(C)cc32)ccc1O (configuration not stated)	D1 allo mod 21.1 (no result: Htt clearance) | D1 mod confirm 17484 | Isoprot counter 4260
NC1=NC2(CCN(Cc3ccccc3)CC2)n2c(nc3ccccc32)N1	none (no result: D1 allo mod)
CN(Cc1ccccc1)c1nc2c(c(=O)[nH]c(=O)n2C)n1Cc1ccccc1	D1 allo mod 23 | D1 mod confirm 19372 | D1 no dopamine inactive | Isoprot counter 5128
Cc1ccc(Cn2c(=O)n(Cc3ccco3)c(=O)c3ccccc32)cc1	D1 allo mod 12 (no result: Htt clearance) | D1 mod confirm 15080 | D1 no dopamine inactive | Isoprot counter 4524
Cc1ccc(C)c(NC(=O)CSc2nc3c(c(=O)n2C)SC(C)C3)c1 (configuration not stated)	none (no result: Htt clearance)
CN1C=CC2=C(C#N)C(N)C(C#N)(C#N)[C@H](c3ccccc3)[C@H]2C1 (some centres not stated)	none (no result: D1 allo mod, M1 antagonist, M1 agonist)
CCCC1(c2ccccc2)NC(=O)N(CC(=O)c2[nH]c(C)c(C(=O)OCC)c2C)C1=O (configuration not stated)	D1 allo mod 7 | D1 mod confirm 8616 | D1 no dopamine inactive | Isoprot counter 3200
N#Cc1nc(-c2ccco2)oc1N1CCCC1	D1 allo mod 4 (no result: Htt clearance) | D1 mod confirm 11548 | Isoprot counter 3164
Cc1cccc(N2C(=O)CC(Sc3nc(C)c4c(n3)CCCC4)C2=O)c1 (configuration not stated)	none
CC(C)Cc1nc(N2CCN(C(=O)c3ccco3)CC2)c(C#N)c2c1CCC2	D1 allo mod 7.5 (no result: Htt clearance) | D1 mod confirm 12548 | D1 no dopamine inactive | Isoprot counter 3420
Clc1ccc(Cc2nn3c(Cn4nnc5ccccc54)nnc3s2)cc1	D1 allo mod 5.35 | D1 mod confirm 9044 | D1 no dopamine inactive | Isoprot counter 3504
CCN(CC)c1ncnc2scc(C3COc4ccccc4O3)c12 (configuration not stated)	none (no result: D1 allo mod, M1 antagonist, M1 agonist)
CCOC(=O)c1cc2c(C(F)(F)F)cc(-c3cccnc3)nc2o1	D1 allo mod 5.3 (no result: Htt clearance) | D1 mod confirm 6932 | D1 no dopamine inactive | Isoprot counter 2892
COc1ccc(CN2CCN(C(=O)c3cccs3)CC2)cc1Br	D1 allo mod 6.4 | D1 mod confirm 12896 | Isoprot counter 4528
COc1ccc(OC)c(NC(=O)CN(c2ccc(C(C)C)cc2)S(=O)(=O)c2c(C)noc2C)c1	none (no result: Htt clearance)
CC(C)(C)C(=O)Nc1nc(=S)ss1	none (no result: D1 allo mod, M1 antagonist, M1 agonist)
COC(=O)Nc1ccc(S(=O)(=O)N2CCCCCC2)cc1	none (no result: Htt clearance, D1 allo mod)
COC(=O)c1nn(-c2ccccc2)c(=O)cc1Oc1ccccc1	none (no result: D1 allo mod, M1 antagonist, M1 agonist)
Cc1cc(Oc2ccccc2)nc(-c2ccccc2)n1	D1 allo mod 2.7 | D1 mod confirm 6804 | D1 no dopamine inactive | Isoprot counter 3112
O=C(CSc1ncn[nH]1)Nc1ccc(Cl)c(Cl)c1	none
Cc1nc(N)sc1-c1nnc(SCC(=O)Nc2nccs2)n1C	none (no result: Htt clearance)
O=C(CSCc1ccc(Cl)cc1)c1ccco1	none (no result: Htt clearance)
COc1ccc(NC2c3ccccc3C(=O)N2Cc2ccco2)cc1OC (configuration not stated)	none (no result: Htt clearance)
Cc1nn(CCC(=O)O)c2nc(-c3cccnc3)cc(C(F)(F)F)c12	D1 allo mod 5.4 | D1 mod confirm 8896 | Isoprot counter inactive
COc1cccc(C2=CC(c3ccc(OC)c(OC)c3OC)n3nnnc3N2)c1 (configuration not stated)	D1 allo mod 19 (no result: Htt clearance) | D1 mod confirm 12516 | Isoprot counter 6192
COC(=O)c1c(N)c(C#N)c2n1CCCCC2	D1 allo mod 3.8 (no result: Htt clearance) | D1 mod confirm 7512 | Isoprot counter inactive
CC1(C)Cc2c(C#N)c(N)sc(=S)c2CS1	none (no result: Htt clearance)
CC(=O)c1cccc(NC(=O)C2CCCN2S(=O)(=O)c2cccc3cccnc23)c1 (configuration not stated)	none (no result: Htt clearance)
Cc1ccc2c(c1)N(C(=O)NC1CCCCC1)C(C)(C)CC2C (configuration not stated)	none (no result: D1 allo mod, M1 antagonist, M1 agonist)
COc1ccc(NC(=O)c2cc([N+](=O)[O-])nn2Cc2ccccc2)c(C)c1	none (no result: D1 allo mod, M1 antagonist, M1 agonist)
C=CCNC(=O)c1ccccc1NC(=O)c1ccccc1	D1 allo mod 8.3 | D1 mod confirm 16308 | D1 no dopamine inactive | Isoprot counter inactive
Nc1c(Br)cc(Br)c(N2CCCC2=O)c1Br	none (no result: Htt clearance, M1 antagonist, M1 agonist)
CCn1c(=O)cc(C(=O)OC)sc1=Nc1ccc(F)c(F)c1	D1 allo mod 11.2 | D1 mod confirm 23240 | D1 no dopamine inactive | Isoprot counter 5172
Cn1c(=O)n(C)c2cc(S(=O)(=O)NCc3ccccc3)ccc21	none (no result: Htt clearance)
CCn1c2ccccc2c2nnc(SCC(=O)OCN3C(=O)c4ccccc4C3=O)nc21	none
COc1cc2c(cc1OC)CN(C(=O)COc1ccc(C)c(C)c1)CC2	D1 allo mod 13 (no result: Htt clearance) | D1 mod confirm 21228 | D1 no dopamine inactive | Isoprot counter 5744
COc1ccccc1CNC(=O)c1oc2ccc(S(=O)(=O)N3CCCC3)cc2c1C	D1 allo mod 30 (no result: Htt clearance) | D1 mod confirm 19660 | D1 no dopamine inactive | Isoprot counter 7368
CC(C)Sc1nc2c(c(=O)[nH]c(=O)n2C)n1CCc1ccccc1	D1 allo mod 26 (no result: Htt clearance) | D1 mod confirm 24288 | D1 no dopamine inactive | Isoprot counter 4184
CCOC(=O)c1ccc(N2C(=O)C(O)=C(C(C)=O)C2c2ccc(O)c(OC)c2)cc1 (configuration not stated)	D1 allo mod 2.5 (no result: Htt clearance) | D1 mod confirm inactive | D1 no dopamine inactive | Isoprot counter inactive
CC(C)Nc1nc(-c2ccccc2)nc(-n2ccnc2)n1	D1 allo mod 10.6 | D1 mod confirm 23348 | D1 no dopamine inactive | Isoprot counter 3780
Clc1cccc(NCc2nnc(SCc3ccccc3)o2)c1	D1 allo mod 3.17 (no result: Htt clearance) | D1 mod confirm 7948 | Isoprot counter inactive
CCOC(=O)C1CCCN(c2nc3ccccc3nc2C(C#N)C(=O)OCC)C1 (configuration not stated)	D1 allo mod 2.95 (no result: Htt clearance) | D1 mod confirm 8656 | D1 no dopamine inactive | Isoprot counter inactive
COc1ccc(NC(=O)/C(Cl)=C(/Cl)S(=O)(=O)Cc2ccc(C)cc2)cn1	none (no result: D1 allo mod, M1 antagonist, M1 agonist)
Cc1ccc(Sc2oc(/C=N/n3cnnc3)cc2Br)cc1	none (no result: Htt clearance)
O=C(c1ccco1)N1CCN(S(=O)(=O)Cc2ccc(Cl)cc2)CC1	none (no result: Htt clearance)
O=c1[nH]c2ccc(S(=O)(=O)N3CCCCC3)cc2[nH]c1=O	none (no result: D1 allo mod, M1 antagonist, M1 agonist)
